PubChem BioAssay AID504909 (Southern Research Specialized Biocontainment Screening …, 2011)
Potency and affinity values are given separately. The source made the active and inactive calls. No rule for the calls is given here.

Assay: Vero cell cytotoxicity, dose response, cytotoxicity control for M. tuberculosis growth inhibitor project, Vero cells, purified and synthesized compounds, set 5 (AID 504909)
Conditions: series mostly up to 100 µM; viability: at the top concentration

Structure (SMILES)	viability
O=C(CSc1nc2ccccc2c(=O)[nH]1)NC1CCCCC1	96.5% (inactive)
O=C(CSc1nc2c(c(=O)[nH]1)CCCC2)NC1CCCCC1	82.8% (inactive)
O=C(CSc1nc2c(c(=O)[nH]1)CCC2)NC1CCCCC1	96.3% (inactive)
Cc1nc(SCC(=O)NC2CCCCC2)[nH]c(=O)c1C	91.7% (inactive)
Cc1[nH]c(=S)[nH]c(=O)c1C	98.1% (inactive)
Cc1nc(SCC(N)=O)[nH]c(=O)c1C	102% (inactive)
O=C(CSc1nc2ccccc2c(=O)[nH]1)NCc1ccc(Cl)cc1	82.8% (inactive)
CCSc1nc(C)c(C)c(=O)[nH]1	100% (inactive)
NC[C@H]1O[C@H](O[C@H]2[C@H](O)[C@@H](O[C@H]3O[C@H](CO)[C@@H](O)[C@H](N)[C@H]3O)[C@H](N)C[C@@H]2N)[C@H](O)[C@@H](O)[C@@H]1O	110% (inactive)
COc1ccc(NC(=O)CSc2nc3ccccc3c(=O)[nH]2)cc1	89.5% (inactive)
CC(Sc1nc2ccccc2c(=O)[nH]1)C(=O)NC1CCCCC1 (configuration not stated)	99.7% (inactive)
Cc1nc(SCc2ccccc2Cl)[nH]c(=O)c1C	104% (inactive)
COC(=O)C(C)Oc1ccc(Cc2ncc(C(F)(F)F)cc2Cl)cc1 (configuration not stated)	85.8% (inactive)
COc1cccc(NC(=O)CSc2nc3c(c(=O)[nH]2)CCC3)c1	93.6% (inactive)
CC(C)CCNC(=O)CSc1nc2c(c(=O)[nH]1)CCC2	88.5% (inactive)
O=c1[nH]c(=S)[nH]c2ccccc12	81.5% (inactive)
O=C(CSc1nc2ccccc2c(=O)[nH]1)N1CCOCC1	99.1% (inactive)
CCC(Sc1nc2ccccc2c(=O)[nH]1)C(=O)Nc1cccc(OC)c1 (configuration not stated)	91.9% (inactive)
NC(=O)CSc1nc2ccccc2c(=O)[nH]1	97.1% (inactive)
CCOC1OC(=O)C(Cl)=C1Nc1ccccc1C (configuration not stated)	103% (inactive)
CN(C)C(=O)CSc1nc2ccccc2c(=O)[nH]1	88.3% (inactive)
O=C(CSc1ccccn1)NC1CCCCC1	91% (inactive)
Cc1cnc(SCC(=O)NC2CCCCC2)[nH]c1=O	97.2% (inactive)
Cc1nc(SCC(=O)NCCC(C)C)[nH]c(=O)c1C	93.5% (inactive)
CC[C@@H](CO)NCCN[C@@H](CC)CO	108% (inactive)
NNC(=O)c1ccncc1	107% (inactive)
CC1CCN(C(=O)CSc2nc3ccccc3c(=O)[nH]2)CC1	92.3% (inactive)
